Only some compounds are listed: those with a hit (about 7.6% of all), similar ones and a draw of the others.
RORgamma inh = ROR gamma (mouse) transcription inhibition; hit rate 5.4% among 310,000; Potency, µM (doses to about 53.6 µM), without a hit: at the highest dose activity change, negative = inhibition, hits mostly inhibitors; Drosophila S2 Gal4-RORgamma UAS-luciferase reporter, 20 h; further: potency means the concentration at half of the fitted maximal effect; on the % scale 0 is the no-effect control and ±100 the full control effect; nearly all actives have a fitted effect of over 60% in size
Target sequence (P51450 whole entry, looked up, the tested form may be a part): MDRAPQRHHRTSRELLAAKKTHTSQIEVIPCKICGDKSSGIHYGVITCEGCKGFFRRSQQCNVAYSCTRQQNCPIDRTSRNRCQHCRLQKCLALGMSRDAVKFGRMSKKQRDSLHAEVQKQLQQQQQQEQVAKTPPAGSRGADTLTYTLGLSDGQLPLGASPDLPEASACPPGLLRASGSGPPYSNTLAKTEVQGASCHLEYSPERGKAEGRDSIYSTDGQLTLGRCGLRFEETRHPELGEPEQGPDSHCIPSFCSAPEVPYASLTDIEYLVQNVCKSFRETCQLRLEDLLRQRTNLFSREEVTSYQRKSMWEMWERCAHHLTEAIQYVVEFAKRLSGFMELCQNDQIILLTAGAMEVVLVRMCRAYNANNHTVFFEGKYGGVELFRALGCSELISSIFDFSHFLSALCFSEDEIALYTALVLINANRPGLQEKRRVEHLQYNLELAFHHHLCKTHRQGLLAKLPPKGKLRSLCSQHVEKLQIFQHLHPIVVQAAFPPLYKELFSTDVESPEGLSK
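Schneider cells (Drosophila), stable Gal4 DBD–ROR gamma + UAS-luc; 1 hr cmpd preincubation; Cu2+ induction 700 uM final; 20 hr ambient; luminescence.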
BRCA1 expr act = increases BRCA1 expression. MCF7-BRCA1-FFLuc reporter, luminescence, 48 h; response scale: scaled: vehicle 0%, 10 µM genistein 100%. Potency, µM (highest dose often 46.1 µM), without a hit: top-dose activation, usual class: activators. hit rate 1.1% among 380,000; further: potency means the concentration at half of the fitted maximal effect; nearly all actives have a fitted effect of over 80% in size
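Using MCF7 cells harboring a BRCA1 firefly luciferase reporter, plated 2 h before compound pinning, the screen measured luminescence after 48 h incubation. Responses were normalized to DMSO and 10 microM genistein, then fitted for concentration-effect.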
Giardia killer = Giardia lamblia killing; hit rate 0.15% among 340,000; Giardia lamblia trophozoite viability; activity change, % at 7.66 µM, hits read low; in the data active means activity change below about -80%; inconclusive means between about -30% and that limit;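 further: parasites exposed to compound for two days anaerobically before the ATP read; on the % scale 0 is the no-effect control and ±100 the full control effect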
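Viability, read as ATP luminescence: trophozoites at 100 cells/well, compound added, 48 hrs anaerobic at 37 deg C, then 15-30 min room-temperature development before reading.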
p53 reactivation = restores transcriptional activity of mutant p53; H1299 p53-A138V BP100-luciferase reporter, luminescence, 24 h; Potency, µM (titrated, usually from 92.2 µM), inactives show top-dose activity change, positive = activation, usual class: activators; hit rate 0.063% among 320,000; further: potency means the concentration at half of the fitted maximal effect; % of control where 0% means no effect; nearly all actives have a fitted effect of over 45% in size
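p53-null H1299 cells stably carrying temperature-sensitive p53-A138V and a BP100-luciferase reporter were pinned with compounds (4-point, 1:5 series) and held 24 hrs at 37 deg C. Luminescence was read 10 min after detection reagent.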
ELG1 repair inh = inhibitors of ELG1-dependent DNA repair in HEK293T cells; hit rate 2.3% among 330,000; HEK293T ELG1-luciferase reporter, luminescence, 16 h; DNA damage induced by 5-fluorouridine; Potency, µM (titrated, usually from 46.1 µM), inactives show at the top dose activity change, negative = inhibition, most hits filed as inhibitors; further: potency means the concentration at half of the fitted maximal effect; on the % scale 0 is the no-effect control and ±100 the full control effect; nearly all actives have a fitted effect of over 55% in size
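Step one: seed 2,000 cells per well. Step two: pin-transfer compound or DMSO alongside 5-fluorouridine. Step three: incubate 16 hr, 37 °C, 5% CO2. Step four: add ONE-Glo, wait 30 min, read luminescence.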
Gal4-VP16 FLuc = Gal4-VP16 reporter inhibition counter-screen; hit rate 3.5% among 310,000; Drosophila S2 Gal4-VP16 UAS-luciferase, luminescence, 20 h; Potency, µM (top dose mostly 53.6 µM), for inactives: top-dose activity, negative = inhibition, actives largely listed as inhibitors;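 further: Gal4-VP16 expression switched on by copper sulfate through the metallothionein promoter; potency means the concentration at half of the fitted maximal effect; on the % scale 0 is the no-effect control and ±100 the full control effect; nearly all actives have a fitted effect of over 50% in size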
* marks the source's active call; other numbers are inactive results; ? = inconclusive; . = no result given; ! = repeats disagree; [ ] = another dose, or the depositor's remark. Unless noted, the call rests on the fitted dose curve; in most records, active means well fitted curve in the direction sought with a large enough effect; inconclusive means small, poorly fitted or top-dose-only effect, or another doubt; inactive means no such curve, though single readings can be large; an effect the other way counts as inactive or inconclusive.

SMILES | RORgamma inh | BRCA1 expr act | Giardia killer | p53 reactivation | ELG1 repair inh | Gal4-VP16 FLuc
CCCN(CCC)[C@@H]1CCc2ccc(O)cc2C1 | 3% | . | . | . | . | -12%
CC(C)[C@H](NC(=O)[C@H](CCC(=O)O)NC(=O)[C@H](Cc1ccccc1)NC(=O)[C@@H](C)NC(=O)[C@@H](N)Cc1ccc(O)cc1)C(=O)N[C@H](C(=O)NCC(N)=O)C(C)C | 1% | . | . | . | . | 5%
CCn1nc(/C=C/c2ccccc2)nc2c(=O)n(C)c(=O)nc1-2 | 28% | -92% | -94* | 3% | -3% | 2%
CCC(C)NC(=O)CCC(=O)OC1O[C@H]2OC3(C)CC[C@H]4[C@H](C)CCC(C1C)C24OO3 (stereo partly specified) | 0% | -52% | 5 | 1% | ? | 3%
C=CC[C@@H](CC(=O)N(CCO)Cc1ccccc1)C(=O)NC[C@@H](OC(=O)[C@@H](CC=C)CC(=O)OC(C)(C)C)c1ccccc1 | . | -25% | 1 | -2% | 21µM* | .
CCCCCCCCCCCCCl | 13% | . | . | . | . | -7%
O=c1[nH]cc(COCC(F)(F)C(F)(F)C(F)(F)F)c(=O)[nH]1 | 13% | 0% | -26 | -2% | -2% | -7%
Cc1c(C(=O)c2ccccc2)c2ccccc2n1C | 9% | -9% | 8 | 6% | 9% | -2%
COc1ccccc1OCCCn1cc(C=O)c2ccccc21 | ? | 60% | -6 | -3% | ? | 0.002µM*
OC[C@@H]1CCCN2CCCC[C@@H]12 | -15% | . | . | . | . | -3%
CN1CCN(c2ccc([N+](=O)[O-])c3cccnc23)CC1 | -14% | 25% | -84* | 0% | 0% | -14%
Cc1cccc(-n2c(O)c(C=Nc3ccc(Br)cn3)c(=O)[nH]c2=O)c1 | ? | 12% | -3 | -3% | ? | -23%
Cc1ccc(N2C(=O)NC(=O)/C(=C\c3ccc([N+](=O)[O-])o3)C2=O)cc1 | 23% | . | . | 3% | -11% | 6%
CCN(CC)CCCC(C)N=C(c1ccccc1)c1c(O)n(C)c(=O)n(C)c1=O (stereo unspecified) | 0.63µM* | -16% | 7 | 6% | 18% | -1%
CSc1ccc(C(=O)C2CCCN(C)C2)cc1 (stereo unspecified) | 2% | -12% | 1 | 3% | -1% | 2%
CCn1cc(CN(C)S(=O)(=O)c2ccc3ccccc3c2)c(C)n1 | ? | -32% | 0 | -3% | -12% | ?
O=C(CCn1c(=O)oc2ccccc21)N1CCN(C(c2ccccc2)c2ccccc2)CC1 | 32% | -17% | 4 | 0% | 13µM* | -4%
CCC(=NCc1cc(OC)cc(OC)c1)c1c(O)n(C2CCCCC2)c(=O)[nH]c1=O | 24% | -71% | 7 | 2% | 16µM* | ?
COc1ccc(CC(=O)NC(=S)NNC(=O)COc2c(C)cccc2C)cc1 | 13µM* | -24% | -11 | 11% | -15% | -22%
COc1ccc(C2=NCC(=S)Nc3ccc(Cl)cc32)cc1Cl | 2.8µM* | -32% | 12 | 0% | ? | 8.9µM*
COC(=O)C1=C(c2ccc3ccccc3c2)C[C@@H]2CC[C@H]1N2C(=O)NCc1ccc(F)cc1 | . | -28% | -19 | -12% | 0% | .
COc1cccc(NP(=O)(Oc2ccc(Cl)cc2)Oc2ccc(Cl)cc2)c1 | ? | -77% | 6 | 7% | 21µM* | ?
C=C(C=O)CC1CC(O)[C@]2(C)OC3CC4OC5C[C@]6(C)O[C@]7(C)CCC8OC9C[C@]%10(C)OC%11C(C)=CC(=O)OC%11CC%10OC9C[C@@H](C)C8OC7CC6O[C@]5(C)CC5OC5C4OC3CC2O1 (stereo partly specified) | -27% | -27% | 10 | -13% | 4.1µM* | -2%
CC1(C)CN=C(NCc2ccccc2)S1 | . | 44% | 12 | . | . | .
CC(=O)c1ccc(NC(=O)CSc2nc(=O)cc(N)n2-c2ccccc2)cc1 | 5% | 10µM* | 2 | 11% | ? | -2%
SMILES | RORgamma inh | BRCA1 expr act | Giardia killer | p53 reactivation | ELG1 repair inh | Gal4-VP16 FLuc
Cc1ccc(N/N=C/c2c(O)n(-c3ccccc3)c(=O)[nH]c2=O)cc1 | 12% | -11% | 6 | 21% | 4.1µM* | 0%
O=C(O)c1ccccc1-c1c2cc(Br)c(=O)cc-2oc2[c]([Hg])c(O)c(Br)cc12 | ? | . | . | . | . | 18µM*!
CCn1ccnc1CN1CCCC(C(=O)c2ccc(SC)cc2)C1 (stereo unspecified) | 1.6µM* | -31% | 5 | -2% | 0% | 6.3µM*
Cn1c(C(=O)O)c(CC(=O)N2CCN(Cc3ccccc3)CC2)c2ccccc21 | -13% | -21% | -3 | -5% | 9% | 1%
CC1=C(O)C(=O)C=C2C1=CC=C1[C@]2(C)CC[C@@]2(C)C3C[C@](C)(C(=O)O)CC[C@@]3(C)CC[C@@]12C (stereo partly specified) | 3.2µM* | . | . | . | . | ?
O=C1/C(=C\c2ccccc2)C[C@@]2(O)[C@H]3Cc4ccc(O)c5c4[C@@]2(CCN3CC2CC2)[C@@H]1O5 | 11µM* | . | . | . | . | 13µM*
CCOC(=O)c1ncc2[nH]c3ccc(OCc4ccccc4)cc3c2c1COC | -92% | . | . | . | . | 4.5µM*
OC1/C(=C/c2ccc(F)cc2)N2CCC1CC2 (stereo unspecified) | -3% | -20% | 1 | 6% | -6% | -15%
CC(C)CS(=O)(=O)C1=NN2C(=N)/C(=C\c3ccc(OC(=O)c4ccco4)cc3)C(=O)N=C2S1 | -5% | -3% | 36 | 7% | ? | -2%
CCCOP(=O)(OCCC)c1nc(-c2ccccc2)oc1NCc1ccccc1 | ? | -78% | -30 | -5% | ? | -12%
Cc1ccccc1NC(=O)N1Cc2ccccc2-n2nncc2C1 | . | 5% | . | . | . | .
CCCCn1c(O)c(C(CC)=NCc2cccnc2)c(=O)[nH]c1=O | 2% | -23% | 5 | -4% | -7% | -7%
C/C(=N\NC(=S)Nc1ccccc1)c1c(O)n(C)c(=O)n(C)c1=O | 8.9µM* | 48% | 7 | ? | ? | ?
CC(C)(C)c1cc([N+](=O)[O-])cc(C(C)(C)C)c1O | 14µM* | -43% | -9 | -5% | ? | 4.5µM*
C/C(=N\OC(=O)NC(C)C)c1sc(-c2ccccc2)nc1C | ? | 5.6µM* | 29 | 10% | ? | 3%
